PubChem BioAssay (Tox21)
Inconclusive results are not listed. A call without a number means that no potency is given here. Active and inactive are the calls of the source. Calls come from the whole dose curve; as a rule, active = well fitted curve in the direction sought with a large enough effect in the repeat runs; inconclusive = weak or mixed curves; inactive = no such curve, though single readings can be large; an effect the other way counts as inactive or inconclusive.

Tests used:
[1] = target: Nuclear receptor subfamily 1 group I member 2 (Homo sapiens) (UniProt O75469); assay: Human pregnane X receptor (PXR) small molecule agonists, qHTS assay (AID 1346982); note: nearly all actives have a fitted effect of over 35% in size
Chain of Nuclear receptor subfamily 1 group I member 2 (Homo sapiens) (O75469 whole entry, looked up): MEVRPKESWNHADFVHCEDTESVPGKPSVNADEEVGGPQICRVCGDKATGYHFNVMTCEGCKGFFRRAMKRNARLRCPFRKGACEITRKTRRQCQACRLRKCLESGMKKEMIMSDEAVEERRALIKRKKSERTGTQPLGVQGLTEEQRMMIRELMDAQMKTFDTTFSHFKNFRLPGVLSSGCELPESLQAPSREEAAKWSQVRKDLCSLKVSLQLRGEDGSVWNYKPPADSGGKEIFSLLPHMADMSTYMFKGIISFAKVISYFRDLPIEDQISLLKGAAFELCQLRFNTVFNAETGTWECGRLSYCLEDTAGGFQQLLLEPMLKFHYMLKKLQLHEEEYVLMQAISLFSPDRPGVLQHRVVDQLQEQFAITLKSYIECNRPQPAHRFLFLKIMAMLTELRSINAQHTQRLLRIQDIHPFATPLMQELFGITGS
Method in brief: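 Cells: HepG2 stably carrying PXR-Luc. Medium held 5% charcoal-stripped FBS. Compounds in DMSO added after 5 hr plating, incubated 24 hr, then luminescence quantified with ONE-Glo.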

[2] = target: Cytochrome P450 2D6 (Homo sapiens) (UniProt P10635); assay: Cytochrome P450 Family 2 Subfamily D Member 6 (CYP2D6) small molecule antagonists: luciferase reporter qHTS assay (AID 1671196); note: nearly all actives have a fitted effect of over 50% in size; note: potency is the fitted concentration of half-maximal effect
Chain of Cytochrome P450 2D6 (Homo sapiens) (P10635 whole entry, looked up): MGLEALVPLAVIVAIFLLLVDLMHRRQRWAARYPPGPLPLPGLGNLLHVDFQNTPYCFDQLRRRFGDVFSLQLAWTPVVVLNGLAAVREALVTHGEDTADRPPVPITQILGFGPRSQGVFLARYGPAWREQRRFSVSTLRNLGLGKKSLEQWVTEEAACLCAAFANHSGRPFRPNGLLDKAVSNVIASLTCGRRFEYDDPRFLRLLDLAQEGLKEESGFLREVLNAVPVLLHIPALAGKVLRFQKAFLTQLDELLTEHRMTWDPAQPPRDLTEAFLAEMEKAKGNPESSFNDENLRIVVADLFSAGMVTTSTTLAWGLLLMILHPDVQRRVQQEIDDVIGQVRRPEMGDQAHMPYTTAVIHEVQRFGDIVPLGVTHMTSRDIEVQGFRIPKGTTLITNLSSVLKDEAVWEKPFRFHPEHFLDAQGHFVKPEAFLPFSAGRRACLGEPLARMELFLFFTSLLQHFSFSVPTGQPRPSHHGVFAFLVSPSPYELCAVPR
Method in brief: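 Enzyme and proluciferin substrate were first combined with test chemical for 10 min at room temperature. Adding NADPH regeneration solution started a 1 h reaction, stopped with luciferin detection reagent and read by luminescence 20 min later.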

[3] = target: Cytochrome P450 2C19 (Homo sapiens) (UniProt P33261); assay: Cytochrome P450 Family 2 Subfamily C Member 19 (CYP2C19) small molecule antagonists: luciferase reporter qHTS assay (AID 1671197); note: nearly all actives have a fitted effect of over 65% in size; note: potency is the fitted concentration of half-maximal effect
Chain of Cytochrome P450 2C19 (Homo sapiens) (P33261 whole entry, looked up): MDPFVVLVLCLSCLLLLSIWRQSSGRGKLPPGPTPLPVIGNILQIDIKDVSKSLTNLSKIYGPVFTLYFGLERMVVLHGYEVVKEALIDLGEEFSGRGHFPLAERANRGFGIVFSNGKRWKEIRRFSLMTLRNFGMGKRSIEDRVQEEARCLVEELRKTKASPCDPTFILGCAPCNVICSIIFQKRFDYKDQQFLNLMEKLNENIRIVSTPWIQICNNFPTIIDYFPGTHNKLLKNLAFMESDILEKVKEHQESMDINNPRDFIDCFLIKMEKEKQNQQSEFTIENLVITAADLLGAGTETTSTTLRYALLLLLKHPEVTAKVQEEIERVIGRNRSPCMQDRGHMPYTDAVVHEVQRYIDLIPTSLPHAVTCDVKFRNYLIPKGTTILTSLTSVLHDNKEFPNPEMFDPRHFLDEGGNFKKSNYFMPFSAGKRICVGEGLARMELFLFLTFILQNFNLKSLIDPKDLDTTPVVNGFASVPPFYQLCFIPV
Method in brief: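 First, compounds are pinned into enzyme-substrate mix and held 10 min at room temperature. Second, NADPH regeneration solution is added and plates incubate 1 h at 37C. Third, detection reagent is added and luminescence read after 20 min.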

[4] = target: Cytochrome P450 1A2 (Homo sapiens) (UniProt P05177); assay: Cytochrome P450 Family 1 Subfamily A Member 2 (CYP1A2) small molecule antagonists: luciferase reporter qHTS assay (AID 1671199); note: nearly all actives have a fitted effect of over 50% in size; note: potency is the fitted concentration of half-maximal effect
Chain of Cytochrome P450 1A2 (Homo sapiens) (P05177 whole entry, looked up): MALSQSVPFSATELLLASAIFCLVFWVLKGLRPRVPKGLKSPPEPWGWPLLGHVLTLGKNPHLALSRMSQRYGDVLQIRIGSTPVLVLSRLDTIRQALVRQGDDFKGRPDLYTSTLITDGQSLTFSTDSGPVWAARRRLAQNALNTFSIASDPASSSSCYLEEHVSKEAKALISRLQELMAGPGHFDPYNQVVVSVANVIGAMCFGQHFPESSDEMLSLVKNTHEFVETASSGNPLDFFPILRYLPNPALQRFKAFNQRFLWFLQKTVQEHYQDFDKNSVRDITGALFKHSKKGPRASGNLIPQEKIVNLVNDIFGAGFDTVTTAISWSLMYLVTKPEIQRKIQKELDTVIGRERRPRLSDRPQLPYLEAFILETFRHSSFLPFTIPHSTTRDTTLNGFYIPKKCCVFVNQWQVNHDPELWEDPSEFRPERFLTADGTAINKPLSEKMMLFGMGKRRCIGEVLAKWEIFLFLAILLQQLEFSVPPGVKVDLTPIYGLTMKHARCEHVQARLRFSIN
Method in brief: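 Compounds were incubated with CYP1A2 and a luminogenic proluciferin substrate for 10 min at room temperature before the reaction was started with NADPH regeneration solution. After 1 h, detection reagent was added and light output, proportional to CYP activity, was recorded.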

[5] = target: Voltage-gated inwardly rectifying potassium channel KCNH2 (Homo sapiens) (UniProt Q12809); assay: Human Ether-a-go-go-Related Gene (hERG) channel small molecule antagonists: fluorescence cell-based qHTS assay (AID 1671200);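 note: hERG-expressing U2OS cells given a thallium stimulus after FluxOR II dye loading; series mostly up to about 77 µM; nearly all actives have a fitted effect of over 50% in size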
Chain of Voltage-gated inwardly rectifying potassium channel KCNH2 (Homo sapiens) (Q12809 whole entry, looked up): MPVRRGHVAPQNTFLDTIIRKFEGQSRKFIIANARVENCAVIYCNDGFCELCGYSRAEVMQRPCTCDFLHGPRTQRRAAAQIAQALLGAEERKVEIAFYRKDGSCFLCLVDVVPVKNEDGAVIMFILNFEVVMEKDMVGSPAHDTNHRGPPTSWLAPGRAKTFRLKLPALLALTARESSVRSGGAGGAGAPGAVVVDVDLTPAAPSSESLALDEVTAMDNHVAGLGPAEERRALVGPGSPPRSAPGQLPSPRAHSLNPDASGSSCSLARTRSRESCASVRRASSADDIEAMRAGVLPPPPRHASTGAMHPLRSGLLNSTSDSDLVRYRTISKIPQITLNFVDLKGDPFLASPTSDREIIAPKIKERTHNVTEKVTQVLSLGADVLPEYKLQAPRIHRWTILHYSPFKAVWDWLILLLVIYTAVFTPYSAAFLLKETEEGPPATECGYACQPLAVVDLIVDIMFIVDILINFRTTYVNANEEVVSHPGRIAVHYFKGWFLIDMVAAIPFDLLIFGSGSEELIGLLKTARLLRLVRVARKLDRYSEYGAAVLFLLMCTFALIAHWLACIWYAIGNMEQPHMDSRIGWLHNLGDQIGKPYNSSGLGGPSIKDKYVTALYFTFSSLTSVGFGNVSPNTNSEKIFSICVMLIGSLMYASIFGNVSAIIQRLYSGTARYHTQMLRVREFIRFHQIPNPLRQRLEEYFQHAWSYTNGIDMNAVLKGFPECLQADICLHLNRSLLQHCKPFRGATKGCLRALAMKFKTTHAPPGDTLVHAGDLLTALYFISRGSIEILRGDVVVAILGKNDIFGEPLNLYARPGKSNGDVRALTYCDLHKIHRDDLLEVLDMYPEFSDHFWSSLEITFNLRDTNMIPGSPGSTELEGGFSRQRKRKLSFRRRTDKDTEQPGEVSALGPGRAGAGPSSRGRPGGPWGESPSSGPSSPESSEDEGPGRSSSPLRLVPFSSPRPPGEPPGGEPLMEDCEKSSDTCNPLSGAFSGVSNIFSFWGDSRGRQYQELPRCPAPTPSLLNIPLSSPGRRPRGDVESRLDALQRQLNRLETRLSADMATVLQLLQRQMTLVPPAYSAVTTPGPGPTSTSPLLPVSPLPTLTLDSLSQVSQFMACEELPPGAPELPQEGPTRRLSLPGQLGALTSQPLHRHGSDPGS
Method in brief: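 Kinetic two-minute fluorescence traces, sampled at 1 s, were collected following thallium stimulus of U2OS cells (1000 per well) that had been cultured overnight at 37 C and loaded with FluxOR II.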

[6] = target: Cytochrome P450 3A4 (Homo sapiens) (UniProt P08684); assay: Cytochrome P450 Family 3 Subfamily A Member 4 (CYP3A4) small molecule antagonists: luciferase reporter qHTS assay (AID 1671201); note: nearly all actives have a fitted effect of over 50% in size; note: potency is the fitted concentration of half-maximal effect
Chain of Cytochrome P450 3A4 (Homo sapiens) (P08684 whole entry, looked up): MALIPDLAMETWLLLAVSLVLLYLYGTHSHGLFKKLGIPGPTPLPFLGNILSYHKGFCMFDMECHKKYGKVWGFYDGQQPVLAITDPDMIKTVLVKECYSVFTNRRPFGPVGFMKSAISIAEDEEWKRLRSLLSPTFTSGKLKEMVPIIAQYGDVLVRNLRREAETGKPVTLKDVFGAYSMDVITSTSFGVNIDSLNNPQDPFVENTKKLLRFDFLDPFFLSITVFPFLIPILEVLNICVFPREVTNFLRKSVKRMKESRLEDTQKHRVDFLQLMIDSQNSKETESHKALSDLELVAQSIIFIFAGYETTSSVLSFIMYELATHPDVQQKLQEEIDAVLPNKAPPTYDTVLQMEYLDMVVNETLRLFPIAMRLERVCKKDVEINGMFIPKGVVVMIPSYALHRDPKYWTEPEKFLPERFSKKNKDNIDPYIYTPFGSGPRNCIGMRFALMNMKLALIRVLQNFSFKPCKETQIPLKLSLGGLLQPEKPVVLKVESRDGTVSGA
Method in brief: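 Proluciferin-to-luciferin conversion by CYP3A4, NADPH-regenerated, 1 h RT; luminescence read as RLU. Ketoconazole as control.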

[7] = target: Cytochrome P450 2C9 (Homo sapiens) (UniProt P11712); assay: Cytochrome P450 Family 2 Subfamily C Member 9 (CYP2C9) small molecule antagonists: luciferase reporter qHTS assay (AID 1671198)
Chain of Cytochrome P450 2C9 (Homo sapiens) (P11712 whole entry, looked up): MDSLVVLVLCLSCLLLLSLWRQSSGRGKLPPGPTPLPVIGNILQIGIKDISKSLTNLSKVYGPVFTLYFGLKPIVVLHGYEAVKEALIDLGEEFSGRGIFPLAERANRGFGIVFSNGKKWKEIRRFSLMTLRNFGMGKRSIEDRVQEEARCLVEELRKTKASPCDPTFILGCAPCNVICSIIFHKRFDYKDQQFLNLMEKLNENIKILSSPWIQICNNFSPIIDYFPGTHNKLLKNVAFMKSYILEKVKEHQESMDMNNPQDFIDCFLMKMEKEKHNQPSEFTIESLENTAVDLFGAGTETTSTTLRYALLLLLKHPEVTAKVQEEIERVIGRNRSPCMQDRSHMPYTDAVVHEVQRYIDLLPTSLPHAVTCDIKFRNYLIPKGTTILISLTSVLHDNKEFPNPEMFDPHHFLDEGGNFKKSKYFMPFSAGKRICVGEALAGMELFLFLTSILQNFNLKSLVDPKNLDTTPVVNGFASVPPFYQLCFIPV
Method in brief: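 Enzyme-substrate mix preincubated with compound 10 min at room temperature; reaction started with NADPH regeneration solution, 1 h 37C. Luminescent luciferin product read after 20 min detection reagent.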

Row | SMILES | Potency [1] | Potency [2] | Potency [3] | Potency [4] | Potency [5] | Potency [6] | Potency [7]
1 | C/C=C(\C)C(=O)OCCc1ccccc1 | inactive | inactive | 39.9 µM (active) | 39.9 µM (active) | inactive | inactive | 
2 | [O-][n+]1cccc(/C(Cl)=N/OC[C@@H](O)CN2CCCCC2)c1 | inactive | 15.5 µM (active) |  | inactive | inactive |  | inactive
3 | CCCCOCCOC(=O)COc1ccc(Cl)cc1Cl | inactive | inactive | 79.6 µM (active) | 20 µM (active) | inactive | inactive | 
4 | CCCCOC(=O)[C@H](C)O | inactive | inactive | inactive | inactive | inactive | inactive | 
5 | CCCCCCCCCCCCCCC(=O)NC(CO)CCCCCCCCCCCCCC (stereo unspecified) | inactive | inactive |  | 63.8 µM (active) | inactive | inactive | inactive
6 | C/C(=C1\CCOC(=O)S1)N(C=O)Cc1cnc(C)nc1N | inactive | 13.8 µM (active) |  | inactive | inactive | 15.5 µM (active) | inactive
7 | CCC(C)OC(C)CC (stereo unspecified) | inactive | inactive |  | inactive | inactive | inactive | inactive
